The whole screen tested about 280,000 compounds, of which about 100 (0.036%) were called active. Roughly 11% stayed inconclusive and do not appear here. Calls follow the shape of the dose curve; as a rule, active = well fitted inhibition curve with a large enough effect in the signal ratio, with a control signal flat (not every such curve was filed as active); inconclusive = small, poorly fitted or top-dose-only effect, or effect the other way, or a change in a side signal; inactive = no such curve, though single readings can be large or run the other way; the % refers to the signal ratio. The full list was thinned out, with actives kept by preference.
These molecules were tested against Muscleblind-like protein 1 (Homo sapiens) (UniProt Q9NR56) (assay: qHTS Assay for Inhibitors of MBNL1-poly(CUG) RNA binding). Conditions: TR-FRET MBNL1-His/biotin-(CUG)12 binding, 665/545 ratio; series mostly up to 57.5 µM; activity change, negative = inhibition: at the top concentration.
Excerpt: NIH Chemical Genomics Center [NCGC] NIH Molecular Libraries Probe Production Centers Network [MLPCN] MLPCN Grant: R03 MH087421-01 Assay Submitter (PI): Charles Thornton NCGC Assay Overview: Expanded CTG repeats in the 3' untranslated region of the DM protein kinase (DMPK) gene causes type I myotonic dystrophy (DM1). DM1 is a multi-systemic disease with a prevalence of 1/7000. Clinical features include myotonia, progressive muscle weakness and wasting, cardiac arrhythmia, insulin resistance, hypersomnolence, cataracts, and other symptoms. The pathogenic effect of expanded CTG repeats stems from deleterious effects of the mutant transcript. CUGexp mRNA accumulates in nuclear foci and sequesters proteins of the muscleblind family, of which MBNL1 is the most common family member in skeletal muscles. The binding interaction between MBNL1 and CUGexp tracts leads to deregulation of alternative splicing and is therefore a key molecular step in the pathogenesis of DM1. To target this binding interaction, we optimized a protein-RNA binding assay in 1536-well format for identification of small molecule inhibitors of biotinylated (CUG)12 and his-tagged MBNL1 binding. Protein-RNA complex of MBNL1-His and Biotin-(CUG)12 captures the detection reagents terbium-labeled anti-His antibody and streptavidin conjugated XL665. This brings the terbium label within close proximity to XL665 to allow time-resolved fluorescence resonance energy transfer (TR-FRET). Inhibitors of MBNL1-(CUG)12 binding will disrupt TR-FRET.
NCGC Assay Protocol Summary: This is a TR-FRET binding assay with MBNL1-His and Biotin-(CUG)12 RNA. The assay uses a ratiometric measurement. In the presence of MBNL1-(CUG)12 complex, the excitation energy is transferred to the XL665 acceptor label, causing emission at 665nm, while the 545nm donor signal […]. Data were normalized to the controls for basal activity (buffer only) and 100% activity (with MBNL1-(CUG)12). […] The final titration was 92 nM to 58 uM. (3) Add 1 ul of terbium labeled anti-His antibody (0.055 ng/ul final concentration) (4) Add 1 ul of streptavidin-XL665 (5 nM final concentration) (5) Incubate 60 min at room temperature (6) Detect the assay plate in a EnVision plate reader (PerkinElmer) with Ex=340 nm, Em1=665 nm and Em2=545 nm. Keywords: mytonic dystrophy type I, DM1, muscleblind like 1, MBNL1, CUG expansion, protein-RNA binding inhibitor, high throughput screening, MLSMR, MLSCN, NIH Roadmap, qHTS and NCGC
% is scaled to controls: 0 for no effect and ±100 for the full control effect.

Chain of Muscleblind-like protein 1 (Homo sapiens) (Q9NR56 whole entry, looked up): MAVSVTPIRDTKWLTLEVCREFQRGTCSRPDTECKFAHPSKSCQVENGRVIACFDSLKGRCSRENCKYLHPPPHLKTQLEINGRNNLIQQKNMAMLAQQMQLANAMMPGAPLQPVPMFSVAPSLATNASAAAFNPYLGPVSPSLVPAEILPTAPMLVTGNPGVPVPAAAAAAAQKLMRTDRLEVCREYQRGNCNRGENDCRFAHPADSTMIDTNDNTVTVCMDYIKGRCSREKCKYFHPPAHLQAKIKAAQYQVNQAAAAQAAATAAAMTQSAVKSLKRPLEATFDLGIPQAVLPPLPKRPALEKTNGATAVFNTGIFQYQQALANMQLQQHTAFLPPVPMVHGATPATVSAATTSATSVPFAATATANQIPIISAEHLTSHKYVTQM

Structure (SMILES)	activity change, negative = inhibition
CC(C)C[C@@H](COc1ccccc1)N1CCN(CC(C)C)CCC1=O	-6.55% (inactive)
CCOC(=O)N1CCN(Cc2nc3cc(NC(=O)CC)ccc3n2CC)CC1	-6.4% (inactive)
COc1ccc2c(C)c(CCC(=O)NC3CC3)c(=O)oc2c1C	8.67% (inactive)
CSc1ccc(S(=O)(=O)N2CCC(C(=O)NCCc3ccccc3)CC2)cc1	1.41% (inactive)
CC(=O)N1CCC(C(=O)OCc2ccc(Cl)cc2)(c2ccccc2)CC1	-3.45% (inactive)
Cc1sc2ncn(CC(=O)NCCCC(=O)N3CCN(c4ccccc4F)CC3)c(=O)c2c1C	-3.39% (inactive)
Cc1cc(=O)n2[nH]c(-c3cccc(Cl)c3)cc2n1	-2.55% (inactive)
C=CCSc1nnc(N2C(=O)C(O)=C(C(=O)c3ccco3)C2c2ccc(F)cc2)s1 (stereo not given)	67.4% (inactive)
Cc1cnc(C)c(N2CCN(C(=O)C3CCC(=O)N(CCc4cccc(F)c4)C3)CC2)n1 (stereo not given)	-0.81% (inactive)
CCN(CC(=O)Nc1ccc(C)c(S(=O)(=O)N(C)C)c1)Cc1ccccc1	-1.99% (inactive)
CC1C(=O)Nc2ccc(S(=O)(=O)N3CCN(c4ccccc4F)CC3)cc2NC1=O (stereo not given)	-5.31% (inactive)
COc1ccc(C(=O)NC2CCN(C(=O)Nc3ccc(F)cc3)CC2)cc1	-6.59% (inactive)
COc1ccc(COC(=O)c2ccc(Cl)c(S(=O)(=O)N3CCOCC3)c2)cc1F	-3.53% (inactive)
Cc1cc2oc(=O)cc(CN(C)Cc3ccc(OC(F)F)cc3)c2cc1Cl	13.6% (inactive)
O=C(C1CCCN(S(=O)(=O)c2ccccc2)C1)N1CCN(c2ccc(F)cc2)CC1 (stereo not given)	-5.05% (inactive)
CCCCC(=O)Nc1ccccc1N1CCN(c2ccc(F)cc2)CC1	-1.94% (inactive)
CC(=O)c1cccc(NC(=O)CN2C(=O)c3cccnc3Oc3ccc(Cl)cc32)c1	7.23% (inactive)
CN(C(=O)CN1C(=O)/C(=C/c2ccc(Cl)cc2)SC1=S)C1CCS(=O)(=O)C1 (stereo not given)	12.8% (inactive)
CC(=O)c1cc2c(cc1NC(=O)Cn1nc(-c3ccc(F)cc3)ccc1=O)OCO2	7.1% (inactive)
COC(=O)c1cc(S(=O)(=O)Nc2ccc(C)c(F)c2)c[nH]1	-2.51% (inactive)

Structure (SMILES)	activity change, negative = inhibition
Cc1ccc(-n2nc3c(=O)n(C(C)C(=O)NCc4ccc5c(c4)OCO5)nc(C)c3c2C)cc1 (stereo not given)	10.1% (inactive)
O=C(c1ccccc1F)N(Cc1ccccc1)Cc1ccccc1	5.42% (inactive)
COc1ccc(-c2nn(-c3ccccc3)cc2/C=C2/SC(=S)N(CCCC(=O)O)C2=O)c(C)c1	-2.61% (inactive)
CCNC(=O)N1CCCC(C(=O)c2ccc(-c3ccccc3)cc2)C1 (stereo not given)	-6% (inactive)
COc1cc(CCC(=O)N2CCN(c3ccccc3Cl)CC2)cc(OC)c1OC	1.98% (inactive)
Cc1nc2nc(SCC(=O)Nc3cccc(F)c3)[nH]c2cc1Br	30.1% (inactive)
COc1ccc(-c2nc3ccccc3c(=O)n2CCc2ccc(O)cc2)cc1	-4.74% (inactive)
COc1cc(/C=C/C(=O)N2CCc3ccccc3C2)cc(OC)c1OC	14% (inactive)
FC(F)(F)c1nnc2c3ccccc3c(Cl)nn12	-1.44% (inactive)
CCc1ccccc1N(CC(=O)NCC1CCCO1)C(=O)CCC(=O)Nc1nccs1 (stereo not given)	1.16% (inactive)
Cc1cc(CN(C)C(=O)c2cc(COc3ccc(C)c(C)c3)on2)n[nH]1	96% (inactive)
CCN1CCN(c2sc(S(C)(=O)=O)nc2S(=O)(=O)c2ccc(Cl)cc2)CC1	-3.33% (inactive)
CCC(C(=O)OC)n1cnc2scc(-c3ccc(C)cc3)c2c1=O (stereo not given)	2.27% (inactive)
Cc1ccccc1NC(=S)NC(=O)Cc1ccc(Cl)cc1	-7.62% (inactive)
COc1cccc(C2CC(c3cccs3)=NN2C(=O)CSC2=NCCS2)c1OC (stereo not given)	4.55% (inactive)
COc1cnc(-c2ccccn2)nc1Oc1ccc(C(C)(C)C)cc1	-0.362% (inactive)
OC(CNCCc1ccc(Cl)cc1Cl)COc1ccccc1 (stereo not given)	-3.91% (inactive)
COc1ccc(OC)c(NC(=O)CN(C)CCOc2ccc(Br)cc2)c1	6.51% (inactive)
CN(Cc1ccccc1)C(=O)c1ccc(COc2ccccc2)cc1	-3.12% (inactive)
CN(CC1CCCN(CCc2cccc(C(F)(F)F)c2)C1)C(=O)c1ccc2nc[nH]c2c1 (stereo not given)	-3.08% (inactive)
